Here are results for 17 compounds from PubChem BioAssay (NCATS).

Inconclusive results are not listed. Where a call stands in place of a potency, no number is given. The source made the active and inactive calls. Calls follow the shape of the dose curve; as a rule, active = well fitted inhibition curve with a large enough effect in the repeat runs; inconclusive = weak or mixed curves; inactive = flat fitted curve, though single readings scatter.
Potency is read from the fitted curve at half-maximal effect.

For this assay, the target named is Cytochrome P450 2D6 (Homo sapiens) (UniProt P10635). The experiment in a line: Cytochrome P450 family 2 subfamily D member 6 (CYP2D6) small molecule antagonists: luciferase biochemical (cell-free) qHTS assay (AID 1645840). Also: nearly all actives have a fitted effect of over 55% in size. The conditions noted are these: P450-Glo CYP2D6 enzyme, luciferin luminescence, 1 h; series mostly up to 57.4 µM. The method in brief: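 P450-Glo luminescent screen: recombinant CYP2D6 enzyme–proluciferin substrate mix preincubated with compound 10 min at room temperature, then NADPH regeneration added for 1 h at room temperature. Detection reagent added for 20 min; luciferin light read as relative luminescence units.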
Cytochrome P450 2D6 (Homo sapiens), sequence (P10635 whole entry, looked up): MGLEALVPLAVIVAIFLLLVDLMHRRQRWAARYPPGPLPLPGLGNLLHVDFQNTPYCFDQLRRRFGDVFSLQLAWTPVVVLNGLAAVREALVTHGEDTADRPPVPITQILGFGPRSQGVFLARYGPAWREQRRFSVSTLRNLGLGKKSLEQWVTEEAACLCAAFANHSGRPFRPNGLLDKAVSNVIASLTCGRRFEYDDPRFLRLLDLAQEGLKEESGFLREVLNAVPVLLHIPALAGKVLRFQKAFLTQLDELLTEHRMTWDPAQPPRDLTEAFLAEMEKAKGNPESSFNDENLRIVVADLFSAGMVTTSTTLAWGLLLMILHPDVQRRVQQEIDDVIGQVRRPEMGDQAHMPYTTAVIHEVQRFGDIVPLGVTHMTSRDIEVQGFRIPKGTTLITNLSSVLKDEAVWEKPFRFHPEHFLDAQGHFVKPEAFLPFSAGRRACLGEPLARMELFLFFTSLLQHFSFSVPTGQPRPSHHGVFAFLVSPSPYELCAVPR
Consider `C=CS(=O)(=O)O`, for which the Potency result is “inactive”.
For `COc1cc2ncnc(Nc3cccc(I)c3)c2cc1OC`, the Potency was 12 µM (active).
For `Nc1c(CC(=O)O)cccc1C(=O)c1ccccc1` the value was “inactive”.
Turning to `Nc1nc(O)c(C2=C3C(=Nc4ccccc43)C(=O)NCC2)[nH]1`, the Potency entry is “inactive”.
As to `Cc1c(O)cc2c(c1C)O[C@](C)(CCC[C@H](C)CCC[C@H](C)CCCC(C)C)CC2`, the Potency result is “inactive”.
For `COc1cc(CN(CCN)C(=O)c2cccs2)ccc1OCc1ccccc1` the value was 0.849 µM (active).
For `COC[C@H](c1ccc(C(F)(F)F)cc1)N1CCN(C2(C)CCN(C(=O)c3c(C)ncnc3C)CC2)C[C@H]1C` the value was 16.9 µM (active).
For `CN(C)C(=O)Nc1cccc(-c2ccc(N(C)C)cc2)c1` the value was 21.3 µM (active); for `CN[C@@H]1CCc2[nH]c3ccc(C(N)=O)cc3c2C1`, “inactive”.
In the case of `O=[N+]([O-])c1ccc(Oc2ccc(N=C=S)cc2)cc1`, the Potency entry was “inactive”.
Take `O=C(CCl)Nc1cccc(NC2=NS(=O)(=O)c3ccccc32)c1`: the Potency result is “inactive”.
Then `O=S(O)CO`, with “inactive”; and `CCOC(=O)C1=Cc2ccc(C(F)(F)C(F)(F)F)cc2N=C(N)C1`, with 3.01 µM (active).
For `CCOC(=O)[C@H](CCc1ccccc1)N[C@H]1CCCN2CCC[C@@H](C(=O)O)N2C1=O` the value was “inactive”; for `COc1ccc(-c2ccc3c(N4CCOCC4C)nc(N4CCOCC4C)nc3n2)cc1CO` (configuration not stated), “inactive”.
Then `N#C/C(=C1\Nc2ccccc2S1)c1ccnc(NCCc2cccnc2)n1`, with 8.49 µM (active); and `CCC(=O)Oc1ccc2c(c1)CC[C@@H]1[C@@H]2CC[C@]2(C)[C@@H](OC(=O)CC)CC[C@@H]12`, with “inactive”.
